Experimental data as given in PubChem BioAssay AID1159580 (chemical genetic matrix, 2015).
About 2,000 (36%) of roughly 5,500 compounds were called active. Inconclusive results (about 18%) are left out. Cut-off read from the data, not from the text of the source: active = normalized growth mostly below about 0.91 (no sharp cut-off); inconclusive = no clear call, values can overlap the other calls; inactive = mostly above about 0.92. This is one part of the list.

Assay: chemical genetic growth profiling, strain panel (AID 1159580);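 note: tested at 20 µM; growth read once vehicle control cultures reached saturation at 30 °C; 1 = growth at the plate median or of vehicle wells; lower values mean less growth of the strain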
Settings: growth OD

Measured: normalized growth

COc1ccc2c(c1)C1(C)CCC(=O)CC1CC2 (stereo not drawn)
inactive: S. cerevisiae deletion strains, locus YAL021C, strain ccr4, active compounds read low 1.01 | S. cerevisiae deletion strains, locus YAL026C, strain drs2, active compounds read low 1.04 | S. cerevisiae deletion strains, locus YAL030W, strain snc1, active compounds read low 1 | S. cerevisiae deletion strains, locus YBL061C, strain skt5, active compounds read low 1.01 | S. cerevisiae deletion strains, locus YBR009C, strain hhf1, active compounds read low 1.01 | S. cerevisiae deletion strains, locus YBR021W, strain FUR4, active compounds read low 0.976 | S. cerevisiae deletion strains, locus YBR023C, strain chs3, active compounds read low 1.01 | S. cerevisiae deletion strains, locus YBR171W, strain sec66, active compounds read low 1.01 | S. cerevisiae deletion strains, locus YBR229C, strain ROT2, active compounds read low 0.994 | S. cerevisiae deletion strains, locus YBR231C, strain swc5, active compounds read low 1.04 | S. cerevisiae deletion strains, locus YBR279W, strain paf1, active compounds read low 1 | S. cerevisiae deletion strains, locus YCL011C, strain gbp2, active compounds read low 1.01 | S. cerevisiae deletion strains, locus YCL016C, strain dcc1, active compounds read low 1 | S. cerevisiae deletion strains, locus YCL029C, strain bik1, active compounds read low 0.986 | S. cerevisiae deletion strains, locus YCL061C, strain MRC1, active compounds read low 1.01 | S. cerevisiae deletion strains, locus YCL069W, strain vba3, active compounds read low 1 | S. cerevisiae deletion strains, locus YCR088W, strain abp1, active compounds read low 1.01 | S. cerevisiae deletion strains, locus YDL005C, strain med2, active compounds read low 1.01 | S. cerevisiae deletion strains, locus YDL035C, strain GPR1, active compounds read low 1.01 | S. cerevisiae deletion strains, locus YDL040C, strain nat1, active compounds read low 0.999 | S. cerevisiae deletion strains, locus YDL074C, strain BRE1, active compounds read low 1.02 | S. cerevisiae deletion strains, locus YDL101C, strain DUN1, active compounds read low 0.998 | S. cerevisiae deletion strains, locus YDL134C, strain PPH21, active compounds read low 0.947 | S. cerevisiae deletion strains, locus YDL185W, strain tfp1, active compounds read low 0.989 | S. cerevisiae deletion strains, locus YDL192W, strain arf1, active compounds read low 0.989 | S. cerevisiae deletion strains, locus YDR001C, strain nth1, active compounds read low 1.01 | S. cerevisiae deletion strains, locus YDR069C, strain doa4, active compounds read low 1.02 | S. cerevisiae deletion strains, locus YDR101C, strain arx1, active compounds read low 1 | S. cerevisiae deletion strains, locus YDR137W, strain rgp1, active compounds read low 0.967 | S. cerevisiae deletion strains, locus YDR150W, strain NUM1, active compounds read low 0.991 | S. cerevisiae deletion strains, locus YDR159W, strain sac3, active compounds read low 1.06 | S. cerevisiae deletion strains, locus YDR162C, strain NBP2, active compounds read low 1 | S. cerevisiae deletion strains, locus YDR195W, strain ref2 1.04 | S. cerevisiae deletion strains, locus YDR297W, strain sur2, active compounds read low 1.02 | S. cerevisiae deletion strains, locus YDR318W, strain mcm21, active compounds read low 0.988 | S. cerevisiae deletion strains, locus YDR334W, strain swr1, active compounds read low 1 | S. cerevisiae deletion strains, locus YDR335W, strain msn5, active compounds read low 1.01 | S. cerevisiae deletion strains, locus YDR388W, active compounds read low 0.989 | S. cerevisiae deletion strains, locus YDR392W, strain spt3, active compounds read low 0.996 | S. cerevisiae deletion strains, locus YDR502C, strain sam2, active compounds read low 0.977 | S. cerevisiae deletion strains, locus YEL003W, strain gim4, active compounds read low 1.01 | S. cerevisiae deletion strains, locus YEL037C, strain rad23, active compounds read low 1.02 | S. cerevisiae deletion strains, locus YEL061C, strain CIN8 (second series), active compounds read low 1.01 | S. cerevisiae deletion strains, locus YEL061C, strain CIN8, active compounds read low 0.993 | S. cerevisiae deletion strains, locus YER015W, strain faa2, active compounds read low 1.01 | S. cerevisiae deletion strains, locus YER016W, strain bim1, active compounds read low 1 | S. cerevisiae deletion strains, locus YER110C, active compounds read low 0.979 | S. cerevisiae deletion strains, locus YER111C, strain swi4, active compounds read low 1.01 | S. cerevisiae deletion strains, locus YER155C, strain BEM2 (second series), active compounds read low 1.02 | S. cerevisiae deletion strains, locus YER155C, strain BEM2, active compounds read low 0.988 | S. cerevisiae deletion strains, locus YER167W, strain BCK2, active compounds read low 0.999 | S. cerevisiae deletion strains, locus YFR010W, strain ubp6, active compounds read low 1.02 | S. cerevisiae deletion strains, locus YGL078C, strain dbp3, active compounds read low 0.982 | S. cerevisiae deletion strains, locus YGL086W, strain mad1, active compounds read low 0.98 | S. cerevisiae deletion strains, locus YGL167C, strain pmr1, active compounds read low 1.01 | S. cerevisiae deletion strains, locus YGL173C, strain kem1, active compounds read low 1.01 | S. cerevisiae deletion strains, locus YGL227W, strain vid30, active compounds read low 1.01 | S. cerevisiae deletion strains, locus YGL240W, strain doc1, active compounds read low 1.01 | S. cerevisiae deletion strains, locus YGL248W, strain PDE1, active compounds read low 0.971 | S. cerevisiae deletion strains, locus YGL253W, strain hxk2, active compounds read low 1.03 | S. cerevisiae deletion strains, locus YGR135W, strain pre9, active compounds read low 0.965 | S. cerevisiae deletion strains, locus YGR252W, strain gcn5, active compounds read low 0.96 | S. cerevisiae deletion strains, locus YHR013C, strain ard1, active compounds read low 1.05 | S. cerevisiae deletion strains, locus YHR027C, strain rpn1, active compounds read low 1.03 | S. cerevisiae deletion strains, locus YHR030C, strain SLT2, active compounds read low 0.993 | S. cerevisiae deletion strains, locus YHR079C, strain IRE1 (second series), active compounds read low 0.991 | S. cerevisiae deletion strains, locus YHR094C, strain hxt1, active compounds read low 0.984 | S. cerevisiae deletion strains, locus YHR129C, strain ARP1, active compounds read low 0.993 | S. cerevisiae deletion strains, locus YHR142W, strain chs7, active compounds read low 1.02 | S. cerevisiae deletion strains, locus YHR200W, strain rpn10, active compounds read low 0.985 | S. cerevisiae deletion strains, locus YIL066C, strain RNR3, active compounds read low 1.01 | S. cerevisiae deletion strains, locus YIL073C, strain SPO22, active compounds read low 0.994 | S. cerevisiae deletion strains, locus YIL125W, strain kgd1, active compounds read low 0.987 | S. cerevisiae deletion strains, locus YIR030C, strain dcg1, active compounds read low 0.983 | S. cerevisiae deletion strains, locus YJL092W, strain hpr5, active compounds read low 1.01 | S. cerevisiae deletion strains, locus YJL095W, strain BCK1 (second series), active compounds read low 1.01 | S. cerevisiae deletion strains, locus YJL095W, strain BCK1, active compounds read low 0.953 | S. cerevisiae deletion strains, locus YJL115W, strain asf1, active compounds read low 1.02 | S. cerevisiae deletion strains, locus YJL129C, strain trk1, active compounds read low 1.01 | S. cerevisiae deletion strains, locus YJL134W, strain LCB3, active compounds read low 0.992 | S. cerevisiae deletion strains, locus YJL154C, strain vps35, active compounds read low 1.01 | S. cerevisiae deletion strains, locus YJL164C, strain tpk1, active compounds read low 1.01 | S. cerevisiae deletion strains, locus YJL166W, strain qcr8, active compounds read low 1.01 | S. cerevisiae deletion strains, locus YJL168C, strain set2, active compounds read low 0.989 | S. cerevisiae deletion strains, locus YJL187C, strain SWE1 (second series), active compounds read low 0.979 | S. cerevisiae deletion strains, locus YJL187C, strain SWE1, active compounds read low 1.01 | S. cerevisiae deletion strains, locus YJR043C, strain POL32, active compounds read low 1.03 | S. cerevisiae deletion strains, locus YKL009W, strain mrt4, active compounds read low 0.969 | S. cerevisiae deletion strains, locus YKL068W, active compounds read low 0.978 | S. cerevisiae deletion strains, locus YKL085W, strain MDH1 (second series), active compounds read low 0.984 | S. cerevisiae deletion strains, locus YKL085W, strain MDH1, active compounds read low 0.984 | S. cerevisiae deletion strains, locus YKL160W, strain elf1, active compounds read low 1 | S. cerevisiae deletion strains, locus YKR001C, strain vps1, active compounds read low 0.965 | S. cerevisiae deletion strains, locus YKR026C, strain gcn3, active compounds read low 1.01 | S. cerevisiae deletion strains, locus YKR091W, strain srl3, active compounds read low 1.01 | S. cerevisiae deletion strains, locus YLL001W, strain dnm1, active compounds read low 1.01 | S. cerevisiae deletion strains, locus YLL026W, active compounds read low 1 | S. cerevisiae deletion strains, locus YLL041C, strain sdh2, active compounds read low 1 | S. cerevisiae deletion strains, locus YLR027C, strain aat2, active compounds read low 1 | S. cerevisiae deletion strains, locus YLR039C, strain RIC1, active compounds read low 0.957 | S. cerevisiae deletion strains, locus YLR058C, strain SHM2, active compounds read low 0.996 | S. cerevisiae deletion strains, locus YLR102C, strain apc9, active compounds read low 0.98 | S. cerevisiae deletion strains, locus YLR221C, strain rsa3, active compounds read low 1.03 | S. cerevisiae deletion strains, locus YLR258W, strain gsy2, active compounds read low 1.02 | S. cerevisiae deletion strains, locus YLR262C, strain YPT6 (second series), active compounds read low 0.99 | S. cerevisiae deletion strains, locus YLR268W, strain sec22, active compounds read low 0.978 | S. cerevisiae deletion strains, locus YLR320W, strain mms22, active compounds read low 1.02 | S. cerevisiae deletion strains, locus YLR330W, strain CHS5, active compounds read low 0.986 | S. cerevisiae deletion strains, locus YLR342W, strain FKS1 (second series), active compounds read low 0.949 | S. cerevisiae deletion strains, locus YLR342W, strain FKS1, active compounds read low 1.01 | S. cerevisiae deletion strains, locus YLR357W, strain rsc2, active compounds read low 1.01 | S. cerevisiae deletion strains, locus YLR370C, strain arc18, active compounds read low 1 | S. cerevisiae deletion strains, locus YLR371W, strain rom2, active compounds read low 1 | S. cerevisiae deletion strains, locus YLR384C, strain iki3, active compounds read low 1.01 | S. cerevisiae deletion strains, locus YLR418C, strain cdc73, active compounds read low 0.962 | S. cerevisiae deletion strains, locus YML016C, strain PPZ1, active compounds read low 0.987 | S. cerevisiae deletion strains, locus YML032C, strain rad52, active compounds read low 0.996 | S. cerevisiae deletion strains, locus YML120C, strain ndi1, active compounds read low 0.996 | S. cerevisiae deletion strains, locus YML124C, strain tub3, active compounds read low 0.98 | S. cerevisiae deletion strains, locus YMR058W, strain fet3, active compounds read low 1.02 | S. cerevisiae deletion strains, locus YMR078C, strain ctf18, active compounds read low 0.985 | S. cerevisiae deletion strains, locus YMR125W, strain sto1, active compounds read low 0.994 | S. cerevisiae deletion strains, locus YMR129W, active compounds read low 1.01 | S. cerevisiae deletion strains, locus YMR205C, strain PFK2, active compounds read low 1.01 | S. cerevisiae deletion strains, locus YMR223W, strain ubp8, active compounds read low 0.975 | S. cerevisiae deletion strains, locus YMR231W, strain pep5, active compounds read low 1.01 | S. cerevisiae deletion strains, locus YMR263W, strain SAP30, active compounds read low 0.99 | S. cerevisiae deletion strains, locus YMR307W, strain GAS1, active compounds read low 1.04 | S. cerevisiae deletion strains, locus YNL067W, strain RPL9B, active compounds read low 0.974 | S. cerevisiae deletion strains, locus YNL071W, strain lat1, active compounds read low 1 | S. cerevisiae deletion strains, locus YNL209W, strain ssb2, active compounds read low 1.01 | S. cerevisiae deletion strains, locus YNL233W, strain BNI4, active compounds read low 0.971 | S. cerevisiae deletion strains, locus YNL248C, strain rpa49, active compounds read low 1.06 | S. cerevisiae deletion strains, locus YNL250W, strain rad50, active compounds read low 0.994 | S. cerevisiae deletion strains, locus YNL271C, strain bni1, active compounds read low 0.986 | S. cerevisiae deletion strains, locus YNL298W, strain CLA4, active compounds read low 0.982 | S. cerevisiae deletion strains, locus YNL307C, strain MCK1, active compounds read low 0.98 | S. cerevisiae deletion strains, locus YNL322C, strain KRE1 (second series), active compounds read low 0.995 | S. cerevisiae deletion strains, locus YNR049C, strain mso1, active compounds read low 1.04 | S. cerevisiae deletion strains, locus YNR052C, strain pop2, active compounds read low 0.986 | S. cerevisiae deletion strains, locus YOL006C, strain TOP1, active compounds read low 0.969 | S. cerevisiae deletion strains, locus YOL012C, strain htz1 0.718 | S. cerevisiae deletion strains, locus YOL147C, strain pex11, active compounds read low 0.988 | S. cerevisiae deletion strains, locus YOR001W, strain rrp6, active compounds read low 1.02 | S. cerevisiae deletion strains, locus YOR061W, strain CKA2, active compounds read low 1 | S. cerevisiae deletion strains, locus YOR069W, strain VPS5, active compounds read low 0.991 | S. cerevisiae deletion strains, locus YOR070C, strain gyp1, active compounds read low 1.02 | S. cerevisiae deletion strains, locus YOR080W, strain dia2, active compounds read low 1.01 | S. cerevisiae deletion strains, locus YOR083W, strain WHI5, active compounds read low 1.01 | S. cerevisiae deletion strains, locus YOR106W, strain vam3, active compounds read low 1.02 | S. cerevisiae deletion strains, locus YOR136W, strain idh2, active compounds read low 0.988 | S. cerevisiae deletion strains, locus YOR144C, strain elg1, active compounds read low 0.985 | S. cerevisiae deletion strains, locus YOR184W, strain ser1, active compounds read low 0.952 | S. cerevisiae deletion strains, locus YOR265W, strain rbl2, active compounds read low 0.987 | S. cerevisiae deletion strains, locus YOR270C, strain vph1, active compounds read low 1.07 | S. cerevisiae deletion strains, locus YOR290C, strain snf2, active compounds read low 0.981 | S. cerevisiae deletion strains, locus YOR316C, strain cot1, active compounds read low 0.992 | S. cerevisiae deletion strains, locus YPL051W, strain arl3, active compounds read low 1.02 | S. cerevisiae deletion strains, locus YPL055C, strain LGE1, active compounds read low 1.02 | S. cerevisiae deletion strains, locus YPL078C, strain atp4, active compounds read low 0.996 | S. cerevisiae deletion strains, locus YPL106C, strain sse1, active compounds read low 1.04 | S. cerevisiae deletion strains, locus YPL240C, strain hsp82, active compounds read low 0.986 | S. cerevisiae deletion strains, locus YPR119W, strain clb2, active compounds read low 0.984 | S. cerevisiae deletion strains, locus YPR141C, strain kar3, active compounds read low 0.96 | S. cerevisiae deletion strains, locus YPR163C, strain tif3, active compounds read low 0.97 | S. cerevisiae deletion strains, locus YPR167C, strain met16, active compounds read low 0.981 | S. cerevisiae deletion strains, strain wtn01, active compounds read low 0.98 | S. cerevisiae strains, strain wild type, active compounds read low 1
